Source: a collection of fitness landscapes (doi:10.1016/j.celrep.2020.107928)
The full ranking holds about 81,000 sequences; the median of “one-hybrid fitness for binding NBS DNA” is about -0.1, and the highest 2% start at about 0.36. The full list was thinned out, with the highest values kept by preference.

B1: Caulobacter ParB omega fusion; a variant is named by its letters at X, in order, B8GW30 (parent)
chain: MESVVVGEPGMSEGRRGLGRGLSALLGEVDAAPAQAPGEQLGGSREAPIEILQRNPDQPRRTFREEDLEDLSNSIREKGVLQPILVRPSPDTAGEYQIVAGERAWRAAQRAGLKTVPIMVRELDDLAVLEIGIIENVQRADLNVLEEALSYKVLMEKFERTQENIAQTIGKSXSHVANXMRLLXLPDEVQSYLVSGELTAXHARAIAAAADPVALAKQIIEGGLSVRETEALARKAPNLSAGKSKGGRPPRVKDTDTQALESDLSSVLGLDVSIDHRGSTGTLTITYATLEQLDDLCNRLTRGI

Variants of: B1
Assay: one-hybrid fitness for binding NBS DNA (the Noc-binding site; scaled: cognate 1, non-cognate 0); higher = stronger binding
Settings: with NBS DNA site
How it was run: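 In E. coli USO, a HIS3 reporter with its site placed 19 bp from the promoter was used to select Caulobacter ParB variants randomised at four specificity codons. Growth lasted 48 hours at 37°C on histidine-free M9 containing 0.1 mM IPTG and 5 mM 3-AT. Fitness was taken as the log change in variant-to-wild-type read ratio from Illumina sequencing of pre- and post-selection plasmids, rescaled between the non-cognate and cognate sites.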

one-hybrid fitness for binding NBS DNA, 0.297:
YKDS

one-hybrid fitness for binding NBS DNA, 0.597:
QRFS

one-hybrid fitness for binding NBS DNA, 0.221:
QAGA
RMFS

one-hybrid fitness for binding NBS DNA, 0.314:
FMPK

one-hybrid fitness for binding NBS DNA, 0.601:
IRRR

one-hybrid fitness for binding NBS DNA, 0.326:
QAFT

one-hybrid fitness for binding NBS DNA, 0.216:
RMKM

one-hybrid fitness for binding NBS DNA, 0.208:
QSYA
QHGA

one-hybrid fitness for binding NBS DNA, 0.451:
QCAS

one-hybrid fitness for binding NBS DNA, 0.206:
RRVM
RHFR

one-hybrid fitness for binding NBS DNA, 0.226:
IRYR
RRKD
QRFQ

one-hybrid fitness for binding NBS DNA, 0.583:
QRAH

one-hybrid fitness for binding NBS DNA, 0.242:
RFAR

one-hybrid fitness for binding NBS DNA, 0.358:
RISS

one-hybrid fitness for binding NBS DNA, 0.658:
QCRA

one-hybrid fitness for binding NBS DNA, 0.461:
RRKG

one-hybrid fitness for binding NBS DNA, 0.385:
RAAR
YKDT

one-hybrid fitness for binding NBS DNA, 0.364:
QCGA

one-hybrid fitness for binding NBS DNA, 0.42:
RLAR

one-hybrid fitness for binding NBS DNA, 0.79:
RRKY

one-hybrid fitness for binding NBS DNA, 0.29:
RSKY

one-hybrid fitness for binding NBS DNA, 0.238:
RCKM
RRVN
RSVT

one-hybrid fitness for binding NBS DNA, 0.386:
QIRA

one-hybrid fitness for binding NBS DNA, 0.27:
RCKN
RAFR

one-hybrid fitness for binding NBS DNA, 0.397:
QCFS

one-hybrid fitness for binding NBS DNA, 0.302:
QRAF

one-hybrid fitness for binding NBS DNA, 0.312:
QHFT

one-hybrid fitness for binding NBS DNA, 0.479:
QLRA

one-hybrid fitness for binding NBS DNA, 0.214:
RRKE

one-hybrid fitness for binding NBS DNA, 0.404:
QRAM

one-hybrid fitness for binding NBS DNA, 0.328:
QCYA

one-hybrid fitness for binding NBS DNA, 0.237:
RAVT

one-hybrid fitness for binding NBS DNA, 0.273:
ICKR

one-hybrid fitness for binding NBS DNA, 0.653:
QRGA
RCKT

one-hybrid fitness for binding NBS DNA, 0.248:
RCKK

one-hybrid fitness for binding NBS DNA, 0.231:
RCRM

one-hybrid fitness for binding NBS DNA, 0.442:
RRRF

one-hybrid fitness for binding NBS DNA, 0.497:
RRRG

one-hybrid fitness for binding NBS DNA, 0.304:
QWNR

one-hybrid fitness for binding NBS DNA, 0.428:
RRNM

one-hybrid fitness for binding NBS DNA, 0.68:
RRKS

one-hybrid fitness for binding NBS DNA, 0.427:
RHAR

one-hybrid fitness for binding NBS DNA, 0.379:
RRKP

one-hybrid fitness for binding NBS DNA, 0.67:
IRKR

one-hybrid fitness for binding NBS DNA, 0.267:
QMYA

one-hybrid fitness for binding NBS DNA, 0.298:
RRVG

one-hybrid fitness for binding NBS DNA, 0.618:
RSKT

one-hybrid fitness for binding NBS DNA, 0.422:
IRNR

one-hybrid fitness for binding NBS DNA, 0.539:
QKRA

one-hybrid fitness for binding NBS DNA, 0.356:
QSAS

one-hybrid fitness for binding NBS DNA, 0.289:
QLFT
QRFC

one-hybrid fitness for binding NBS DNA, 0.533:
QHRA
QCAT

one-hybrid fitness for binding NBS DNA, 0.401:
QAAT

one-hybrid fitness for binding NBS DNA, 0.395:
QSAT

one-hybrid fitness for binding NBS DNA, 0.423:
IRRT

one-hybrid fitness for binding NBS DNA, 0.41:
QHAT

one-hybrid fitness for binding NBS DNA, 0.332:
QRAE

one-hybrid fitness for binding NBS DNA, 0.623:
RAKT
RIKT

one-hybrid fitness for binding NBS DNA, 0.438:
RRKK
RSAR

one-hybrid fitness for binding NBS DNA, 0.259:
RRKL

one-hybrid fitness for binding NBS DNA, 0.335:
RCVS

one-hybrid fitness for binding NBS DNA, 0.243:
ISKR
RIFR
RIVT

one-hybrid fitness for binding NBS DNA, 0.22:
QRFM

one-hybrid fitness for binding NBS DNA, 0.396:
QLAT

one-hybrid fitness for binding NBS DNA, 0.569:
QMRA

one-hybrid fitness for binding NBS DNA, 0.605:
RRVS

one-hybrid fitness for binding NBS DNA, 0.529:
RCAR

one-hybrid fitness for binding NBS DNA, 0.519:
QARA

one-hybrid fitness for binding NBS DNA, 0.516:
QSRA

one-hybrid fitness for binding NBS DNA, 0.25:
QRAD

one-hybrid fitness for binding NBS DNA, 0.264:
QRAP

one-hybrid fitness for binding NBS DNA, 0.28:
RSFR
QIAT

one-hybrid fitness for binding NBS DNA, 0.684:
QRAS

one-hybrid fitness for binding NBS DNA, 0.321:
RRVH

one-hybrid fitness for binding NBS DNA, 0.384:
RIAR

one-hybrid fitness for binding NBS DNA, 0.646:
RRKN

one-hybrid fitness for binding NBS DNA, 0.201:
QRFP

one-hybrid fitness for binding NBS DNA, 0.249:
QAYA
QKYA

one-hybrid fitness for binding NBS DNA, 0.391:
QRAC

one-hybrid fitness for binding NBS DNA, 0.412:
QRAQ

one-hybrid fitness for binding NBS DNA, ≤ 0.2:
NWRM
VPHA
QWQG
FVWR
DGRN
NANS
VHVA
KSLV
HSRL
ICRT
IRDR
ICNR
IRYT
HAYM
CMSN
ARHS
TQNT
TSWF
VQPL
RWGG
MFWL
RIRE
TLNG
DAAP
GRNT
VFAC
QMDA
QHDA
QPRA
QADA
QTEQ
PTMF
HNHR
PCGG
TWLL
LKVE
PCRQ
SSRV
HLTD
QKFA
QIYA
QIAA
QLYA
QLDA
QSDA
MCAS
PTRY
CVKD
PVDC
YENN
QHSL
RRDG
RRVD
HRIT
SNQT
TVTC
GVCG
MMPN
MEVE
LLMQ
CKKG
RRYF
RRVP
RRDF
RRYP
TKMW
MWVR
CLAT
TSDV
AMPA
PHPV
QICI
IYNQ
TYVC
YDYM
LLAR
RRVF
RCKF
RRVK
SCIR
RESS
WPIG
WPLC
PERM
SLQG
DCLR
PTRA
RWVV
QMMQ
CVMR
TNHL
ESDR
LVTW
PNSF
LPGR
QLIH
RCNM
RCKG
RRDM
YVLT
LIAF
KLGG
ELRQ
RSSE
GPWL
QLGA
PSYL
ACER
PNTQ
RIAN
RHAD
RAAN
RLAN
FGDR
GIAC
MKIR
FHKW
PVKH
TANL
VPPG
KWAS
RSAH
RPAR
PHEL
IQNS
WRET
AVER
TMML
YKYT
YKNR
YKYR
YKDN
YKNT
PGCP
ARAS
RMPC
IYSS
KREW
VDGI
QVNY
CDAR
CPEM
GLTI
PMWG
NFKT
RFVT
RAKN
RSKP
PIPI
SQAS
ERWR
DMMR
DFLL
AIKF
LHHN
WGHS
RCSQ
RIKN
RHVT
RPKT
REKT
RHKD
HNER
YSVR
NNAI
ECLL
LKEG
QLAH
QPAT
QAAH
QSAN
QSAP
DLIW
GYPG
MTVA
ELQY
NMPC
YMLA
PNNH
STTR
GQTC
PTRL
ITAS
QHAD
HTGM
DSKV
QPFS
QPAS
LCKS
STRH
SLSS
AMPP
HDRS
NECS
AAGK
QPEY
QCAM
QCAC
QRFD
QCAQ

one-hybrid fitness for binding NBS DNA, 0.291:
ICRR
QHYA
QSGA

one-hybrid fitness for binding NBS DNA, 0.606:
RMKT

one-hybrid fitness for binding NBS DNA, 0.256:
QSFS

one-hybrid fitness for binding NBS DNA, 0.798:
RRKH

one-hybrid fitness for binding NBS DNA, 0.348:
IDNR

one-hybrid fitness for binding NBS DNA, 0.331:
RRYG

one-hybrid fitness for binding NBS DNA, 0.578:
RHKT

one-hybrid fitness for binding NBS DNA, 0.651:
RRRM

one-hybrid fitness for binding NBS DNA, 0.247:
RLFR

one-hybrid fitness for binding NBS DNA, 0.512:
YKDR
RFKT

one-hybrid fitness for binding NBS DNA, 0.484:
RRKF

one-hybrid fitness for binding NBS DNA, 0.692:
YKDH

one-hybrid fitness for binding NBS DNA, 0.301:
RRVY

one-hybrid fitness for binding NBS DNA, 0.296:
RRYM
RMVT

one-hybrid fitness for binding NBS DNA, 0.647:
RRKM
